Measured values reported in PubChem BioAssay (Tox21).
Results filed as inconclusive are left out. The source made the active and inactive calls. Unless noted, the call rests on the fitted dose curve; in most records, active means well fitted curve in the direction sought with a large enough effect in the repeat runs; inconclusive means weak or mixed curves; inactive means no such curve, though single readings can be large; an effect the other way counts as inactive or inconclusive.

Key:
[1] = molecular target: Thyrotropin receptor (Homo sapiens) (UniProt P16473); test: qHTS assay to identify small molecule antagonists of the thyroid stimulating hormone receptor (TSHR) signaling pathway (AID 1259385; calls by dose curve; further: nearly all actives have a fitted effect of over 20% in size)
Sequence of Thyrotropin receptor (Homo sapiens) (P16473 whole entry, looked up): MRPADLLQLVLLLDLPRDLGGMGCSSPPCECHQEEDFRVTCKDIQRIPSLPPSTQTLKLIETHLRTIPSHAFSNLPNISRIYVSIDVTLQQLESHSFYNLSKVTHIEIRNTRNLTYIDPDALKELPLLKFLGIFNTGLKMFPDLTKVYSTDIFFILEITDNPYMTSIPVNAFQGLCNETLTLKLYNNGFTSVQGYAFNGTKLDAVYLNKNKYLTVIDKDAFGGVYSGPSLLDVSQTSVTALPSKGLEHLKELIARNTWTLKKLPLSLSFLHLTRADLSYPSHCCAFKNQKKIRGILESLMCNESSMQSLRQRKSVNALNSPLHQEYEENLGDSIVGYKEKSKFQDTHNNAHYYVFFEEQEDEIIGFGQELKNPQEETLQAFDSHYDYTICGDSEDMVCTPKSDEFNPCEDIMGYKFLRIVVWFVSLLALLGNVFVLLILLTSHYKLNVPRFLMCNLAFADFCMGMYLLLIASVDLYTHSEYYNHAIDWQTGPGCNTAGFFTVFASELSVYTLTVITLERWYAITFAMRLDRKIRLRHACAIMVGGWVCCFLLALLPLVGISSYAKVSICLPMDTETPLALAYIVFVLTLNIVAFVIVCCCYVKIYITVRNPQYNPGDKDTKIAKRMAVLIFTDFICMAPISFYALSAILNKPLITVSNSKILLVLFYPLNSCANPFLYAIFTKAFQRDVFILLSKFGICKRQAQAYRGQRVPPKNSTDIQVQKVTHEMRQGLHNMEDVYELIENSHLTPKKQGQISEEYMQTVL
Method in brief: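 TSHR-HEK293 cells were plated and held 18 h at 37C/5% CO2, then given compound plus Ro20-1724 and stimulated with TSH at 1.5 ng/mL final. After 30 min at room temperature, cAMP was detected with cAMP-d2/anti-cAMP-cryptate (1 h) by fluorescence.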

[2] = qHTS assay to identify small molecule agonists of the estrogen receptor alpha (ER-alpha) signaling pathway in the presence of an antagonist - cell viability counter screen (AID 1259386);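 further: series mostly up to about 92 µM; cells exposed to compounds for 22 h at 37 °C before the viability read; nearly all actives have a fitted effect of over 30% in size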
Method in brief: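 In this counter screen, compound effects on VM7Luc4E2 viability were tested in the presence of the antagonist ICI-182,780 at 10.0nM final. Compounds were dosed at 15 concentrations, exposure lasted 22hr, and the CellTiter-Fluor signal was read.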

[3] = molecular target: Progesterone receptor (Homo sapiens) (UniProt P06401); test: qHTS assay to identify small molecule agonists of the progesterone receptor (PR) signaling pathway (AID 1346784; calls by dose curve; further: nearly all actives have a fitted effect of over 30% in size)
Sequence of Progesterone receptor (Homo sapiens) (P06401 whole entry, looked up): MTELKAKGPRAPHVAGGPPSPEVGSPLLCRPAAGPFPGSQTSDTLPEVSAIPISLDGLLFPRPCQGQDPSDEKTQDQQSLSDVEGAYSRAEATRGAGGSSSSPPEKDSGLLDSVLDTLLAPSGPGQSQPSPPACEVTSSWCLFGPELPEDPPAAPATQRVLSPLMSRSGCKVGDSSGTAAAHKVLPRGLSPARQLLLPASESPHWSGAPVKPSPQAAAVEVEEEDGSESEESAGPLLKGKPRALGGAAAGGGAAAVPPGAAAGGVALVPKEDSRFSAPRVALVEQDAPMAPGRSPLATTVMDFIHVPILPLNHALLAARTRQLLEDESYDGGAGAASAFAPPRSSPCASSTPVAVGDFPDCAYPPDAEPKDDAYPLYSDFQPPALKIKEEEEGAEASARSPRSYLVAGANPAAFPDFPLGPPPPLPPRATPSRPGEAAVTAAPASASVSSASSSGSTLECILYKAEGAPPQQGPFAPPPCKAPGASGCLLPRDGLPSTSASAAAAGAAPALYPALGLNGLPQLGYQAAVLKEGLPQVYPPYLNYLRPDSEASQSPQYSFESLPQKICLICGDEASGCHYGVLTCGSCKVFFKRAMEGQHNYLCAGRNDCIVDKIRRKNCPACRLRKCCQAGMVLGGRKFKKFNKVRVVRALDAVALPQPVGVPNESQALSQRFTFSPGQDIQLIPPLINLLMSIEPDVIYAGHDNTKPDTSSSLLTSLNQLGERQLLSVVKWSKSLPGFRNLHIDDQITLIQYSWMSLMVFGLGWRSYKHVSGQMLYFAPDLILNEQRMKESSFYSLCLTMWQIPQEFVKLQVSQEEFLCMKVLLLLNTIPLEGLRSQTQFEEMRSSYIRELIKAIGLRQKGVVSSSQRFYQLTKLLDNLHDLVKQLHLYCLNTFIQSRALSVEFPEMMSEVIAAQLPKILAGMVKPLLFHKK
Method in brief: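 Cells (PR-UAS-bla HEK 293T, GripTite) were plated in assay medium containing 2% charcoal-stripped FBS and incubated 6 hr. Test compounds in DMSO were added for 16 hr at 37C. FRET substrate was then loaded for 2 hr at room temperature before fluorescence reading.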

[4] = molecular target: Progesterone receptor (Homo sapiens) (UniProt P06401); test: qHTS assay to identify small molecule antagonists of the progesterone receptor (PR) signaling pathway (AID 1346795; active means well fitted inhibition curve with a large enough effect in the signal ratio in the repeat runs, not every such curve was filed as active; the % refers to the signal ratio)
Method in brief: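 Antagonist mode: compounds tested against 1 nM (final) promegestone stimulation in HEK293T cells expressing PR-UAS-bla reporter, 16 hr at 37C, 5% CO2; beta-lactamase activity detected via B/G FRET substrate after 2 hr at room temperature.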

[5] = qHTS assay to identify small molecule antagonists of the progesterone receptor (PR) signaling pathway - cell viability counter screen (AID 1346798); further: series mostly up to about 92 µM; nearly all actives have a fitted effect of over 50% in size
Method in brief: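 Counter screen for cytotoxicity: viability of PR-UAS-bla HEK293T cells was measured with CellTiter-Glo luminescence following 16 hr compound exposure in the presence of R5020.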

[6] = qHTS assay to identify small molecule agonists of the progesterone receptor (PR) signaling pathway - cell viability counter screen (AID 1346799; calls by dose curve; further: nearly all actives have a fitted effect of over 45% in size)
Method in brief: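 Cells (PR-UAS-bla HEK293T) are plated at 3,000/well in 2% charcoal-stripped FBS medium, rested 6 hr, dosed and incubated 16 hr at 37C. CellTiter-Glo is then added and luminescence measured after 30 min at room temperature.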

[7] = qHTS assay to identify small molecule antagonists of the TGF-beta/Smad signaling pathway - cell viability counter screen (AID 1346824); further: nearly all actives have a fitted effect of over 50% in size
Method in brief: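 SBE-bla HEK 293T cells were plated overnight at 37 C, then given compounds in DMSO plus TGF-beta1 (added as 0.25 ng/mL solution) for 5 hr. After the bla read, CellTiter-Glo was added to the same wells and luminescence read after 30 min at room temperature.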

[8] = qHTS assay to identify small molecule agonists of the TGF-beta/Smad signaling pathway - cell viability counter screen (AID 1346829); further: top concentration of the series differs between compounds; nearly all actives have a fitted effect of over 45% in size
Method in brief: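 HEK 293T SBE-bla line, 5 hr compound exposure at 37 C, multiplexed CellTiter-Glo viability read by luminescence.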

[9] = Human pregnane X receptor (PXR) small molecule agonists, qHTS cell viability counter screen (AID 1346977); further: nearly all actives have a fitted effect of over 50% in size
Method in brief: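 Cytotoxicity counter screen run in the same wells as the PXR luciferase assay, using PXR-Luc HepG2 cells in charcoal-stripped serum medium. Viability: CellTiter-Fluor fluorescence after 24hr compound treatment.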

[10] = Caspase-3/7 induction in CHO-K1 cells by small molecules, qHTS assay (AID 1346980); further: nearly all actives have a fitted effect of over 15% in size
Method in brief: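 Wild-type cells were seeded at 1,500 per well and settled 5 hr at 37 C, 5% CO2, then exposed to DMSO-dissolved compounds for 17 hr. Caspase-Glo 3/7 reagent was added, and luminescence was read after 30min at room temperature.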

[11] = Caspase-3/7 induction in HepG2 cells by small molecules, qHTS cell viability counter screen (AID 1346981); further: series mostly up to about 92 µM; nearly all actives have a fitted effect of over 30% in size
Method in brief: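 In this quantitative HTS counter screen, compounds delivered in DMSO were left on unmodified HepG2 cells for 16 hr at 37 C. Viability was then determined fluorometrically with CellTiter-Fluor, in parallel with caspase-3/7 induction in the same wells.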

[12] = molecular target: Nuclear receptor subfamily 1 group I member 2 (Homo sapiens) (UniProt O75469); test: Human pregnane X receptor (PXR) small molecule agonists, qHTS assay (AID 1346982); further: nearly all actives have a fitted effect of over 35% in size
Sequence of Nuclear receptor subfamily 1 group I member 2 (Homo sapiens) (O75469 whole entry, looked up): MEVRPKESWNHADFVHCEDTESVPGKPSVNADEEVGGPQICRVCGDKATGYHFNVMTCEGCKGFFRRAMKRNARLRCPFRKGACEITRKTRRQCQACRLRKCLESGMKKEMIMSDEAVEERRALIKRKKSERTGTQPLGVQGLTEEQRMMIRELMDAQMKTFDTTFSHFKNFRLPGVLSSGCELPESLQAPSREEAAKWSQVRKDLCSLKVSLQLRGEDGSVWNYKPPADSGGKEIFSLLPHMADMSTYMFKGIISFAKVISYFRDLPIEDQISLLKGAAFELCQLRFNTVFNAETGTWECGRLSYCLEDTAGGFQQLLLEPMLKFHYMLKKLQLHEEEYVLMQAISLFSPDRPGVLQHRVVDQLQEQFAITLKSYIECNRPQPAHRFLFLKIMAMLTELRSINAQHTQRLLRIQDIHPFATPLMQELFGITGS
Method in brief: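 Reporter HepG2 cells expressing PXR-Luc are cultured in charcoal-stripped FBS (5%), treated with compounds for 24 hr at 37 C, and assayed by ONE-Glo luminescence after 30 min at room temperature.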

[13] = molecular target: Nuclear receptor subfamily 1 group I member 2 (Rattus norvegicus) (UniProt Q9R1A7); test: Rat pregnane X receptor (rPXR) activation by small molecules, qHTS assay (AID 1346983); conditions: rPXR luciferase reporter cells, One-Glo luminescence, 24 h; max activation: hits give high values; further: nearly all actives have a fitted effect of over 20% in size
Sequence of Nuclear receptor subfamily 1 group I member 2 (Rattus norvegicus) (Q9R1A7 whole entry, looked up): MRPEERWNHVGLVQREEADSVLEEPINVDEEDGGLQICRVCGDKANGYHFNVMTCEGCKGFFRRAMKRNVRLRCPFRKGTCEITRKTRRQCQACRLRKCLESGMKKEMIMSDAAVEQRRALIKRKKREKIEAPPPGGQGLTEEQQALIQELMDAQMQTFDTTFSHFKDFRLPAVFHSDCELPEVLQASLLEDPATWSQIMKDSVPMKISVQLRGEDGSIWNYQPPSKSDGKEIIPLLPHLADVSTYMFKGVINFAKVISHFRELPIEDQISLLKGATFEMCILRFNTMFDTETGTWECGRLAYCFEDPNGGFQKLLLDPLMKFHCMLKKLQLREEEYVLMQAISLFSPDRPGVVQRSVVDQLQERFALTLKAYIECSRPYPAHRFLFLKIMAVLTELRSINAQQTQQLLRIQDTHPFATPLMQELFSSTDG
Method in brief: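 Cell-based rPXR luciferase reporter assay, 2,000 cells per well, rested 5hr at 37 C before compound addition in DMSO, then 24 hr at 37 C. One-Glo reagent was added and luminescence read after 30 min at room temperature.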

[14] = molecular target: Nuclear receptor subfamily 1 group I member 2 (Homo sapiens) (UniProt O75469); test: Human pregnane X receptor (PXR) activation by small molecules, qHTS assay (AID 1346985); further: nearly all actives have a fitted effect of over 40% in size
Method in brief: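 DPX-2 cells (HepG2 co-transfected with a PXR response element and a CYP3A4-promoter luciferase construct) were seeded at 2,000 per well, rested 5 hr at 37C, then exposed to DMSO-dissolved compounds for 24 hr. Activation was read as luciferase luminescence.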

[15] = qHTS assay to identify small molecule agonists of the TGF-beta/Smad signaling pathway (AID 1346859; active means well fitted activation curve with a large enough effect in the signal ratio in the repeat runs, not every such curve was filed as active; the % refers to the signal ratio; further: series mostly up to about 77 µM)
Method in brief: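 Reporter line: HEK 293T with stably integrated SBE-controlled beta-lactamase. Compound exposure lasts 5 hr at 37 C and 5% CO2; substrate loading follows for 2 hr at room temperature, with emission read at 460 and 530 nm.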

[16] = molecular target: Thyrotropin-releasing hormone receptor (Homo sapiens) (UniProt P34981); test: qHTS assay to identify small molecule antagonists of the thyrotropin-releasing hormone receptor (TRHR) signaling pathway (AID 1346877; active means well fitted inhibition curve with a large enough effect in the repeat runs, not every such curve was filed as active; further: series mostly up to about 51 µM)
Sequence of Thyrotropin-releasing hormone receptor (Homo sapiens) (P34981 whole entry, looked up): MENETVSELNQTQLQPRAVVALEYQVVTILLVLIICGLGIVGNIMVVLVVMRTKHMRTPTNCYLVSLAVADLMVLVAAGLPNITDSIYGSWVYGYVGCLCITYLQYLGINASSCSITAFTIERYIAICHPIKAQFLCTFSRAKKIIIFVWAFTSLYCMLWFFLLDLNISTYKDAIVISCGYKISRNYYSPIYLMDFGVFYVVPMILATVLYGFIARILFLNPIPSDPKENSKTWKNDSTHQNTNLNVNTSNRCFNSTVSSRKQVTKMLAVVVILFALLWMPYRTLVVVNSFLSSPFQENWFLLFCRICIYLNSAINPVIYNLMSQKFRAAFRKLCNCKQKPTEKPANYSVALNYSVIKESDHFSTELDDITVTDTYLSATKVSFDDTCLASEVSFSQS
Method in brief: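 Kinetic fluorescence (3 min, 1 s resolution) following stimulation with TRH at 1 nM final; HEK293 cells bearing human TRHR; 5 min compound preincubation at RT; concentration-response over 15 points, triplicates.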

[17] = molecular target: Thyrotropin-releasing hormone receptor (Homo sapiens) (UniProt P34981); test: qHTS assay to identify small molecule agonists of the thyrotropin-releasing hormone receptor (TRHR) signaling pathway (AID 1346891; calls by dose curve;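 further: HEK293 cells expressing TRHR with calcium dye readout; series mostly up to about 58 µM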)
Method in brief: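 Cells: TRHR-Hek293, seeded and incubated 18 h. Dye loading: 2 h at 37 °C. Compound added from DMSO stock by pin tool. Read-out: kinetic calcium fluorescence over 3 min.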

[18] = Caspase-3/7 induction in HepG2 cells by small molecules, qHTS assay (AID 1346978); further: nearly all actives have a fitted effect of over 15% in size
Method in brief: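 Wild-type HepG2 cells (2,000/well) were settled 5 h at 37 C, 5% CO2, then exposed to compounds in DMSO for 17 h. Caspase-3/7 activity was read by luminescence 30 min after adding Caspase-Glo 3/7 reagent at room temperature.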

[19] = Caspase-3/7 induction in CHO-K1 cells by small molecules, qHTS cell viability counter screen (AID 1346979); further: nearly all actives have a fitted effect of over 35% in size
Method in brief: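 Cytotoxicity counter screen run in parallel with the caspase-3/7 assay: CHO-K1 cells, 16hr compound treatment at 37C, then CellTiter-Fluor for 1hr before fluorescence reading.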

[20] = molecular target: Nuclear receptor subfamily 1 group I member 2 (Homo sapiens) (UniProt O75469); test: CYP3A4 induction through human pregnane X receptor (PXR) by small molecules, qHTS assay (AID 1346984); further: nearly all actives have a fitted effect of over 40% in size
Method in brief: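 Induction measured in HepG2-based DPX-2 cells co-expressing human PXR and a CYP3A4 promoter-driven luciferase. After a 24-hour compound exposure, cells received CYP3A4 luciferin substrate at 3uM final for 3 hours, and light output was then recorded.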
On the % scale 0 is the no-effect control and ±100 the full control effect.

CC(C)CCCC(C)CCCC(C)CCCCC(C)CCCC(C)CCCC(C)C (stereo not given)
inactive: Potency [1] | outcome [2] | Potency [3] | Potency [4] | Potency [5] | Potency [6] | outcome [7] | outcome [8] | Potency [9] | outcome [10] | outcome [11] | Potency [12] | max activation [13] -0.619% | Potency [14]

CC(C)=CC(=O)O
inactive: Potency [1] | outcome [2] | Potency [3] | Potency [4] | Potency [5] | Potency [6] | outcome [7] | outcome [15] | outcome [16] | outcome [17] | Potency [9] | outcome [18] | Potency [19] | outcome [10] | Potency [12]

O=C1OC(=O)c2cc([N+](=O)[O-])ccc21
inactive: Potency [1] | outcome [2] | Potency [3] | Potency [4] | Potency [5] | Potency [6] | outcome [7] | outcome [8] | outcome [16] | outcome [17] | Potency [9] | Potency [19] | outcome [10] | outcome [11] | Potency [12]

CCCCc1ccc2cccc(S(=O)(=O)O)c2c1
inactive: Potency [1] | outcome [2] | Potency [3] | Potency [4] | Potency [5] | Potency [6] | outcome [7] | outcome [8] | outcome [15] | Potency [9] | Potency [19] | outcome [10] | outcome [11]

COc1ccc(NC(C)=O)cc1
inactive: Potency [1] | outcome [2] | Potency [3] | Potency [4] | Potency [5] | Potency [6] | outcome [7] | outcome [8] | Potency [9] | outcome [18] | Potency [19] | outcome [10] | outcome [11] | Potency [12]

CCN(CC)C(=O)c1ccc(O)c(OC)c1
inactive: Potency [1] | outcome [2] | Potency [3] | Potency [4] | Potency [5] | Potency [6] | outcome [7] | outcome [8] | outcome [16] | outcome [17] | Potency [9] | outcome [18] | Potency [19] | outcome [10] | outcome [11] | max activation [13] -5.72% | Potency [20] | Potency [14]

CC(C)c1cccc(O)c1
inactive: Potency [1] | outcome [2] | Potency [3] | Potency [4] | Potency [5] | Potency [6] | outcome [7] | outcome [8] | outcome [16] | outcome [17] | Potency [9] | outcome [18] | Potency [19] | outcome [10] | outcome [11] | Potency [12]

N[C@@H](CS)C(=O)O
inactive: Potency [1] | outcome [2] | Potency [3] | Potency [4] | Potency [5] | Potency [6] | outcome [7] | outcome [8] | outcome [15] | Potency [9] | outcome [18] | Potency [19] | outcome [10] | outcome [11] | Potency [12]

FC(F)(F)C(F)(F)C(F)(F)C(F)(F)C(F)(F)C(F)(F)C(F)(F)C(F)(F)C(F)(F)C(F)(F)F
inactive: activity change, negative = inhibition [1] -3.91% [at 8.39 µM] | activity change, negative = cytotoxicity [2] 4.74% [at 8.39 µM] | activation [3] 2.84% [at 8.39 µM] | activity change, negative = inhibition [4] 0.137% [at 8.39 µM] | activity change, negative = cytotoxicity [5] 3.97% [at 8.39 µM] | activity change, negative = cytotoxicity [6] 0% [at 8.39 µM] | viability change, negative = cytotoxic [7] -11.6% [at 6.97 µM] | activity change, negative = cytotoxicity [8] 13.6% [at 6.97 µM] | activity, negative = inhibition [16] 0.552% [at 4.65 µM] | activation [17] 0.116% [at 5.23 µM] | activity change, negative = cytotoxicity [9] 1.13% [at 8.39 µM] | caspase activation [18] -0.76% [at 8.39 µM] | activity change, negative = cytotoxicity [19] 7.28% [at 8.39 µM] | caspase-3/7 activation [10] -0.497% [at 8.39 µM]

CCC(C(=O)NC(N)=O)c1ccccc1 (stereo not given)
inactive: Potency [1] | outcome [2] | Potency [3] | Potency [4] | Potency [5] | Potency [6] | outcome [7] | outcome [16] | outcome [17] | Potency [9] | outcome [18] | Potency [19] | outcome [10] | outcome [11] | Potency [12] | max activation [13] -2.91% | Potency [20] | Potency [14]

CCN1CCN(c2cc3c(cc2F)c(=O)c(C(=O)O)cn3C2CC2)CC1
inactive: Potency [1] | outcome [2] | Potency [3] | Potency [4] | Potency [5] | Potency [6] | outcome [7] | outcome [8] | outcome [16] | outcome [17] | Potency [9] | outcome [18] | Potency [19] | outcome [10] | outcome [11] | Potency [12]

NC(CS)C(=O)O (stereo not given)
inactive: Potency [1] | outcome [2] | Potency [3] | Potency [5] | Potency [6] | outcome [7] | outcome [8] | outcome [15] | Potency [9] | outcome [18] | Potency [19] | outcome [10] | outcome [11] | Potency [12] | max activation [13] -0.0152% | Potency [20] | Potency [14]

COc1ccc2cc(C=O)ccc2c1
inactive: Potency [1] | outcome [2] | Potency [3] | Potency [5] | Potency [6] | outcome [7] | outcome [8] | outcome [16] | outcome [17] | Potency [9] | outcome [18] | Potency [19] | outcome [10] | outcome [11]

NS(=O)(=O)c1cc(C2(O)NC(=O)c3ccccc32)ccc1Cl (stereo not given)
inactive: Potency [1] | outcome [2] | Potency [3] | Potency [5] | Potency [6] | outcome [7] | outcome [8] | outcome [15] | outcome [16] | outcome [17] | Potency [9] | outcome [18] | Potency [19] | outcome [10] | outcome [11] | max activation [13] -0.257%
